Assay results published in PubChem BioAssay (NCATS).
Records with an inconclusive call do not appear. The source made the active and inactive calls. Unless noted, calls come from the whole dose curve; as a rule, active = well fitted inhibition curve with a large enough effect; inconclusive = small, poorly fitted or top-dose-only effect; inactive = flat fitted curve, though single readings scatter.

target: T1, Tyrosine-protein phosphatase non-receptor type substrate 1 (Homo sapiens) + Leukocyte surface antigen CD47 (Homo sapiens) (UniProt P78324+Q08722); assay: CD47-SIRPalpha protein protein interaction - HTRF assay qHTS validation (AID 1347058; active = well fitted curve in the direction sought with a large enough effect in the signal ratio, not every such curve was filed as active; the % refers to the signal ratio; note: 0% is about no effect); conditions: TR-FRET HTRF CD47-His / biotin-SIRPalpha binding, ratio 665/615; series mostly up to 38.3 µM; activity change, negative = inhibition: at the top concentration
T1 sequence (P78324 whole entry, looked up, the tested form may be a part): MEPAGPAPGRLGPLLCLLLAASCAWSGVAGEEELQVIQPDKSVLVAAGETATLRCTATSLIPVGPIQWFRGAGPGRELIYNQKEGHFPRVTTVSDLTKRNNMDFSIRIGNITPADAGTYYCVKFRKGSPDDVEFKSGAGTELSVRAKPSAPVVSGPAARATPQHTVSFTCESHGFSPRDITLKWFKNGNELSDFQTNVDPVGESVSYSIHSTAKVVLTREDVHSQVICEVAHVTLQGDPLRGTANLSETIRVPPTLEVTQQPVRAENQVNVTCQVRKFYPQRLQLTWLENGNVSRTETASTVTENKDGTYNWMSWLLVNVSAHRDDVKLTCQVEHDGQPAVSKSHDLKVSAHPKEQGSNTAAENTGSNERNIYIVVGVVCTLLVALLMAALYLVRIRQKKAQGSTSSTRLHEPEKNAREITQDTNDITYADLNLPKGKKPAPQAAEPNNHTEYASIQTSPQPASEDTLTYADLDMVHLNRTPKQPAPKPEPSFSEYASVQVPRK
T1 sequence (Q08722 whole entry, looked up, the tested form may be a part): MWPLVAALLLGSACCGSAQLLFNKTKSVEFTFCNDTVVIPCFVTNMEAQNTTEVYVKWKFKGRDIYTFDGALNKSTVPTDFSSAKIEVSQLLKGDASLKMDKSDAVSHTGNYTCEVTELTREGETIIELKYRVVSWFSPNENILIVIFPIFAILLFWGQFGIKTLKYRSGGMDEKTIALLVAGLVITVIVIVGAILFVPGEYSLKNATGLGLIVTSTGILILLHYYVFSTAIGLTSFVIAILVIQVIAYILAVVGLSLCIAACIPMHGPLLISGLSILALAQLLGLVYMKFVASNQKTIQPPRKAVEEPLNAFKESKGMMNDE
How it was run: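 Soluble extracellular domains (6His-CD47, Avi-tag-biotinylated SIRPalpha) in PBS pH 7.4 with 0.05% IGEPAL CA-630. Compounds were preincubated 30 min at RT with CD47 and anti-His-Eu, then SIRPalpha and SAV-XL665 were added. TR-FRET 665/615 ratio.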

Compound	activity change, negative = inhibition
NCCC1CCCC(CCN)N1 (stereo unspecified)	0.285% (inactive)
COc1ccc(CCn2nnnc2C2(c3ccc(C)cc3)CC2)cc1	10.3% (inactive)
O=c1[nH]c2cc(Cl)ccc2c(O)c1-c1ccc(Oc2ccccc2)cc1	0.18% (inactive)
C=CC1(C)CC(=O)C2(O)C(C)(O1)C(OC(C)=O)C(O)C1C(C)(C)CCC(O)C12C (stereo unspecified)	-1.32% (inactive)
NCCCCN	-0.448% (inactive)
CCCc1c(OCCCOc2ccc(OCC(=O)O)cc2)ccc(C(C)=O)c1O	-2.64% (inactive)
C=CC[C@H](N)C(=O)O	-1.55% (inactive)
Nc1ncnc2c1ncn2C1CCCC1	2.14% (inactive)
Cc1nc(N=Nc2ccc(C(=O)O)cc2)c(COP(=O)(O)O)c(C=O)c1O	9.19% (inactive)
COc1ccc2c(c1)c(CC(=O)O)c(C)n2C(=O)c1ccccc1	-1.14% (inactive)
CCCOC(=O)c1c(-c2ccccc2)nc(CC)c(C(=O)SCC)c1CCC	1.03% (inactive)
CCCCCCCCCCC(C)(C)C(=O)Nc1c(OC)cc(OC)cc1OC	-0.112% (inactive)
CCCC[C@@]1(C2CCCC2)Cc2cc(OCC(=O)O)c(Cl)c(Cl)c2C1=O	-11.2% (inactive)
C/C(=C\c1ccc(C(=O)O)cc1)c1ccc2c(c1)C(C)(C)CCC2(C)C	-8.88% (inactive)
Nc1ncnc2c1nc(Br)n2C1OC2COP(=O)(O)O[C@@H]2C1O (stereo partly specified)	-3.33% (inactive)
O=C(O)CCC/C=C\C[C@@H]1[C@@H](/C=C/[C@H](O)C2Cc3ccccc3C2)[C@@H](F)C[C@@H]1O	-10.3% (inactive)
O=C(O)C1CN(CCCP(=O)(O)O)CCN1 (stereo unspecified)	0.452% (inactive)
N=C(N)c1ccccc1	5.22% (inactive)
Brc1c(Br)c(Br)c2[nH]cnc2c1Br	-7.43% (inactive)

Compound	activity change, negative = inhibition
Cc1nc2n(c(=O)c1CCN1CCC(c3noc4cc(F)ccc34)CC1)CCCC2O (stereo unspecified)	0.754% (inactive)
COc1ccc(C(=O)NCc2cccnc2)cc1C(=O)NCc1cccnc1	-1.4% (inactive)
O=c1cc(-c2ccccc2F)[nH]c2cc3c(cc12)OCO3	2.42% (inactive)
CNC(=O)c1cc2c(cn1)[nH]c1ccccc12	0.0619% (inactive)
N[C@@H](Cc1ccc(F)cc1)C(=O)O	-6.72% (inactive)
N=C(N)c1ccc(OCCCCCOc2ccc(C(=N)N)cc2)cc1 (tested in a mixture with another compound)	-3.94% (inactive)
O=C(c1ccc2c(c1)OCCO2)N1CCCCC1	0.416% (inactive)
NCC(O)(CS(=O)(=O)O)c1ccc(Cl)cc1 (stereo unspecified)	-0.596% (inactive)
CC(C)[C@@H]1CC[C@@H](C)C[C@@H]1P(=O)(c1ccccc1)c1ccccc1	-0.06% (inactive)
Clc1nccc2c1ccc1ccccc12	1.5% (inactive)
O=C(O)C1CCNCC1	-0.148% (inactive)
CC(N)=O	1.32% (inactive)
CC(=O)C(C)=O	-3.02% (inactive)
O=C(O)/C=C/c1cnc[nH]1	4.18% (inactive)
NC1(C(=O)O)CCc2cc(C(=O)O)ccc21 (stereo unspecified)	18.9% (inactive)
Oc1ccc(Cn2cc[nH]c2=S)cc1	2.2% (inactive)
NC1CONC1=O (stereo unspecified)	1.38% (inactive)
NC(=O)CNCCC(c1ccccc1)c1ccccc1	-4.26% (inactive)
O=C(O)c1ccccc1Nc1cccc(OCc2ccc3ccccc3n2)c1	3.49% (inactive)

target: T1, Tyrosine-protein phosphatase non-receptor type substrate 1 (Homo sapiens) + Leukocyte surface antigen CD47 (Homo sapiens); assay: CD47-SIRPalpha protein protein interaction - Alpha assay qHTS validation (AID 1347059); conditions: AlphaScreen CD47-His/biotin-SIRPalpha binding, LOPAC; series mostly up to 38.3 µM; activity change, negative = inhibition: at the top concentration;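 note: bead proximity luminescence from CD47 binding SIRPalpha after compound preincubation with SIRPalpha; % is set by controls: 0 for no effect and ±100 for the full control effect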
How it was run: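 AlphaScreen signal between CD47-His (12.5 nM) and biotin-SIRPalpha (25 nM) soluble extracellular domains, bead-captured via Ni-NTA and streptavidin. Compounds, in 7-point titrations, met SIRPalpha 30 min before CD47; PBS pH 7.4 with 0.05% IGEPAL.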

Compound	activity change, negative = inhibition
NCCC1CCCC(CCN)N1 (stereo unspecified)	9.16% (inactive)
COc1ccc(CCn2nnnc2C2(c3ccc(C)cc3)CC2)cc1	-0.732% (inactive)
O=c1[nH]c2cc(Cl)ccc2c(O)c1-c1ccc(Oc2ccccc2)cc1	-3.33% (inactive)
C=CC1(C)CC(=O)C2(O)C(C)(O1)C(OC(C)=O)C(O)C1C(C)(C)CCC(O)C12C (stereo unspecified)	-2.2% (inactive)
NCCCCN	0.205% (inactive)
CCCc1c(OCCCOc2ccc(OCC(=O)O)cc2)ccc(C(C)=O)c1O	0.866% (inactive)
C=CC[C@H](N)C(=O)O	-0.5% (inactive)
Nc1ncnc2c1ncn2C1CCCC1	3.84% (inactive)
Cc1nc(N=Nc2ccc(C(=O)O)cc2)c(COP(=O)(O)O)c(C=O)c1O	1.26% (inactive)
COc1ccc2c(c1)c(CC(=O)O)c(C)n2C(=O)c1ccccc1	1.61% (inactive)
CCCOC(=O)c1c(-c2ccccc2)nc(CC)c(C(=O)SCC)c1CCC	28% (inactive)
CCCCCCCCCCC(C)(C)C(=O)Nc1c(OC)cc(OC)cc1OC	0.663% (inactive)
CCCC[C@@]1(C2CCCC2)Cc2cc(OCC(=O)O)c(Cl)c(Cl)c2C1=O	0.127% (inactive)
C/C(=C\c1ccc(C(=O)O)cc1)c1ccc2c(c1)C(C)(C)CCC2(C)C	0.31% (inactive)
Nc1ncnc2c1nc(Br)n2C1OC2COP(=O)(O)O[C@@H]2C1O (stereo partly specified)	3.42% (inactive)
O=C(O)CCC/C=C\C[C@@H]1[C@@H](/C=C/[C@H](O)C2Cc3ccccc3C2)[C@@H](F)C[C@@H]1O	-0.658% (inactive)
O=C(O)C1CN(CCCP(=O)(O)O)CCN1 (stereo unspecified)	0% (inactive)
N=C(N)c1ccccc1	3.23% (inactive)
Brc1c(Br)c(Br)c2[nH]cnc2c1Br	0% (inactive)

Compound	activity change, negative = inhibition
Cc1nc2n(c(=O)c1CCN1CCC(c3noc4cc(F)ccc34)CC1)CCCC2O (stereo unspecified)	0.993% (inactive)
COc1ccc(C(=O)NCc2cccnc2)cc1C(=O)NCc1cccnc1	0.626% (inactive)
O=c1cc(-c2ccccc2F)[nH]c2cc3c(cc12)OCO3	0.566% (inactive)
CNC(=O)c1cc2c(cn1)[nH]c1ccccc12	-0.847% (inactive)
N[C@@H](Cc1ccc(F)cc1)C(=O)O	-1.55% (inactive)
N=C(N)c1ccc(OCCCCCOc2ccc(C(=N)N)cc2)cc1 (tested in a mixture with another compound)	0.186% (inactive)
O=C(c1ccc2c(c1)OCCO2)N1CCCCC1	-1.94% (inactive)
NCC(O)(CS(=O)(=O)O)c1ccc(Cl)cc1 (stereo unspecified)	-1.99% (inactive)
CC(C)[C@@H]1CC[C@@H](C)C[C@@H]1P(=O)(c1ccccc1)c1ccccc1	-3.22% (inactive)
Clc1nccc2c1ccc1ccccc12	9.99% (inactive)
O=C(O)C1CCNCC1	3.2% (inactive)
CC(N)=O	0% (inactive)
CC(=O)C(C)=O	-0.225% (inactive)
O=C(O)/C=C/c1cnc[nH]1	0.453% (inactive)
NC1(C(=O)O)CCc2cc(C(=O)O)ccc21 (stereo unspecified)	-2.76% (inactive)
Oc1ccc(Cn2cc[nH]c2=S)cc1	-0.521% (inactive)
NC1CONC1=O (stereo unspecified)	3.08% (inactive)
NC(=O)CNCCC(c1ccccc1)c1ccccc1	1.8% (inactive)
O=C(O)c1ccccc1Nc1cccc(OCc2ccc3ccccc3n2)c1	-0.75% (inactive)
